Results taken from PubChem BioAssay (NCATS).
Inconclusive results are not listed. The source made the active and inactive calls. The call rests on the fitted dose curve; in most records, active means well fitted curve in the direction sought with a large enough effect; inconclusive means small, poorly fitted or top-dose-only effect, or another doubt; inactive means no such curve, though single readings can be large; an effect the other way counts as inactive or inconclusive.

What was measured:
[1] = target: Cytochrome P450 2C9 (Homo sapiens) (UniProt P11712); assay: qHTS Assay for Inhibitors and Substrates of Cytochrome P450 2C9 (AID 883); further: nearly all actives have a fitted effect of over 60% in size; further: potency means the concentration at half of the fitted maximal effect
Cytochrome P450 2C9 (Homo sapiens), sequence (P11712 whole entry, looked up): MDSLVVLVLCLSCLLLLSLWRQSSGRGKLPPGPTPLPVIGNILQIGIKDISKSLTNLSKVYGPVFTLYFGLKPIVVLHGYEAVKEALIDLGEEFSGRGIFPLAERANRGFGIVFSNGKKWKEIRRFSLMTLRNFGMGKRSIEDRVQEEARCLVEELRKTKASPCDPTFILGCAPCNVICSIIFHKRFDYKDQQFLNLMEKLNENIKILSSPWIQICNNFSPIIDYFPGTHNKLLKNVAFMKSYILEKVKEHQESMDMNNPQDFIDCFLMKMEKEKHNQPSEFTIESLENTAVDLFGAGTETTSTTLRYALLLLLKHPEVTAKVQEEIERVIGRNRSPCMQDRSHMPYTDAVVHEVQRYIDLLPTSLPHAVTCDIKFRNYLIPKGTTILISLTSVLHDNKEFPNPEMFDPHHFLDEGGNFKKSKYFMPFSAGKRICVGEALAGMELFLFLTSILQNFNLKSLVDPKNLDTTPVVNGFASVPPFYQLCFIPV
In short: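 A luminogenic readout tracked human CYP2C9 (10nM) converting deoxyluciferin (100uM, at KM) in 25mM KPO4 during 60 min at 37C with regenerated NADPH. Values normalized to 57uM sulphaphenazole as complete inhibition.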

[2] = target: Cytochrome P450 3A4 (Homo sapiens) (UniProt P08684); assay: qHTS Assay for Inhibitors and Substrates of Cytochrome P450 3A4 (AID 884); further: nearly all actives have a fitted effect of over 50% in size; further: potency means the concentration at half of the fitted maximal effect
Cytochrome P450 3A4 (Homo sapiens), sequence (P08684 whole entry, looked up): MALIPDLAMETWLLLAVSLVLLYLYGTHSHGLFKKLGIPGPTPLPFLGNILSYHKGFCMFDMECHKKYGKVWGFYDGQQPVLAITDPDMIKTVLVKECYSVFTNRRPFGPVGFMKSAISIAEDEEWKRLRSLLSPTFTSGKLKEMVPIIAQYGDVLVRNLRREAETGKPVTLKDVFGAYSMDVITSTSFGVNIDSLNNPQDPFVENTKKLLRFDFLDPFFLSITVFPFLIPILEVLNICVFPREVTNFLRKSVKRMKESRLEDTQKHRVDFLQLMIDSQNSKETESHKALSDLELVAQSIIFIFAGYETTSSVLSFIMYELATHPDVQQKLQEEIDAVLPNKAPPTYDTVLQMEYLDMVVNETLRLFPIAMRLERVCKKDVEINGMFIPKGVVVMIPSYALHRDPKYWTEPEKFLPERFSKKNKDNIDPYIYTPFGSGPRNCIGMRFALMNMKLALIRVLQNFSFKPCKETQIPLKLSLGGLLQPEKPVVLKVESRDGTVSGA
In short: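 20 nM human CYP3A4 with 25 uM Luciferin-PPXE (at KM) in 200 mM KPO4, preincubated 10 min with compound; NADPH regeneration started a 60 min RT reaction. Luciferin detected by luminescence, normalized to 57 uM ketoconazole as full inhibition.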

[3] = S16 Schwann cell PMP22 intronic element firefly luciferase assay (AID 624032); further: nearly all actives have a fitted effect of over 30% in size; further: potency means the concentration at half of the fitted maximal effect
In short: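 Rat S16 Schwann cells stably carrying a PMP22 intronic element-driven Fluc reporter were seeded overnight, then exposed to compounds for 24 h at 37 °C. Luminescence was normalized to PTC124 (positive control) and DMSO (0% activity).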

CP215 = assay: qHTS profiling for inhibitors of Plasmodium falciparum proliferation (AID 504749); further: nearly all actives have a fitted effect of over 60% in size; further: potency means the concentration at half of the fitted maximal effect; conditions: P. falciparum in erythrocytes, SYBR Green DNA, 72 h; series mostly up to 12.8 µM
In short: (§1)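 Parasite proliferation within erythrocytes, 72 h exposure. Endpoint: SYBR Green I fluorescence after overnight lysis at room temperature. Controls: 0.29 uM artemisinin, DMSO.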

CP237 = assay: as above; conditions: P. falciparum in erythrocytes, SYBR Green DNA, 72 h; series mostly up to 12.8 µM
In short: as §1

CP260 = assay: as above; conditions: P. falciparum in erythrocytes, SYBR Green DNA, 72 h; series mostly up to 12.8 µM
In short: as §1

CP266 = assay: as above; conditions: P. falciparum in erythrocytes, SYBR Green DNA, 72 h; series mostly up to 12.8 µM
In short: as §1

CP269 = assay: as above; conditions: P. falciparum in erythrocytes, SYBR Green DNA, 72 h; series mostly up to 12.8 µM
In short: as §1

CP297 = assay: as above; conditions: P. falciparum in erythrocytes, SYBR Green DNA, 72 h; series mostly up to 12.8 µM
In short: as §1

CP315 = assay: as above; conditions: P. falciparum in erythrocytes, SYBR Green DNA, 72 h; series mostly up to 12.8 µM
In short: as §1

CP335 = assay: as above; conditions: P. falciparum in erythrocytes, SYBR Green DNA, 72 h; series mostly up to 12.8 µM
In short: as §1

GB4 = assay: as above; conditions: P. falciparum in erythrocytes, SYBR Green DNA, 72 h; series mostly up to 12.8 µM
In short: as §1

P94_40 = assay: as above; conditions: P. falciparum in erythrocytes, SYBR Green DNA, 72 h; series mostly up to 12.8 µM
In short: as §1

W2 = assay: as above; conditions: P. falciparum in erythrocytes, SYBR Green DNA, 72 h; series mostly up to 12.8 µM
In short: as §1

7G8 = assay: as above; conditions: P. falciparum in erythrocytes, SYBR Green DNA, 72 h; series mostly up to 12.8 µM
In short: as §1

ICS = assay: as above; conditions: P. falciparum in erythrocytes, SYBR Green DNA, 72 h; series mostly up to 12.8 µM
In short: as §1

PC26 = assay: as above; conditions: P. falciparum in erythrocytes, SYBR Green DNA, 72 h; series mostly up to 12.8 µM
In short: as §1

[4] = target: Cytochrome P450 2C19 (Homo sapiens) (UniProt P33261); assay: qHTS Assay for Inhibitors and Substrates of Cytochrome P450 2C19 (AID 899); further: nearly all actives have a fitted effect of over 60% in size; further: potency means the concentration at half of the fitted maximal effect
Cytochrome P450 2C19 (Homo sapiens), sequence (P33261 whole entry, looked up): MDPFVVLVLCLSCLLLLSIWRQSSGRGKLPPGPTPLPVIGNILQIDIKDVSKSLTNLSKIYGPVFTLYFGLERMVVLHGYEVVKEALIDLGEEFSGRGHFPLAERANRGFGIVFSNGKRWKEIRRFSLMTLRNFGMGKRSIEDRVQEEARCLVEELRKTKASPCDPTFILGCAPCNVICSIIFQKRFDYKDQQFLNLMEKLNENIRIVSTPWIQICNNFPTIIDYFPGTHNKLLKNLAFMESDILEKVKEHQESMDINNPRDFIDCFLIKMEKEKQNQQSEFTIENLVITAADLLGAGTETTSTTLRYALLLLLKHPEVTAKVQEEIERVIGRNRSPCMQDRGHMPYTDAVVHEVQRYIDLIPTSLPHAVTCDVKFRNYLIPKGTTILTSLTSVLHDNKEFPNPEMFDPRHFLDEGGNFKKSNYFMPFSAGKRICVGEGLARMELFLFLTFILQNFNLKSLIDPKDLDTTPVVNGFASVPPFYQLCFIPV
In short: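 NADPH-dependent conversion of Luciferin-H EGE (10uM, at KM) by 5nM enzyme in 50mM KPO4, 60 min at 37C following 10 min compound preincubation. Stopped with luciferin detection buffer; luminescence read after 20 min.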

[5] = target: Cytochrome P450 2D6 (Homo sapiens) (UniProt P10635); assay: qHTS Assay for Inhibitors and Substrates of Cytochrome P450 2D6 (AID 891); further: nearly all actives have a fitted effect of over 60% in size; further: potency means the concentration at half of the fitted maximal effect
Cytochrome P450 2D6 (Homo sapiens), sequence (P10635 whole entry, looked up): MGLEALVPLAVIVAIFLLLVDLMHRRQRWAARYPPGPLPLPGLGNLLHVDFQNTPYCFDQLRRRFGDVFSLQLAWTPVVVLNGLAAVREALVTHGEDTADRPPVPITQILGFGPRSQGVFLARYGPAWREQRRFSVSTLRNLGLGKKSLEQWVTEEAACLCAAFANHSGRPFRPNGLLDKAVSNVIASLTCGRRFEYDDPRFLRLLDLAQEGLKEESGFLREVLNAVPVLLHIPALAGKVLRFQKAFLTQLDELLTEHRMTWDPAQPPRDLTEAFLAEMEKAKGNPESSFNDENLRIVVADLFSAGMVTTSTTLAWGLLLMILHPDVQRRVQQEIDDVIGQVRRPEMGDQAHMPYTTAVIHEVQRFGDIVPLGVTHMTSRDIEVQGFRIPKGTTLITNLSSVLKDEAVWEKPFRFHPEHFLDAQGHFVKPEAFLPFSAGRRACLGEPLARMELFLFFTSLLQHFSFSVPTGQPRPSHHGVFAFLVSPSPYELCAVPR
In short: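 Human CYP2D6 (5 nM) with 30 uM Luciferin-ME EGE (at Km) in 100 mM KPO4, compound preincubated 10 min, then NADPH regeneration system for 60 min at room temperature. Luciferin read by luminescence; normalized to 1.43 uM quinidine.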

[6] = target: Cytochrome P450 3A4 (Homo sapiens) (UniProt P08684); assay: qHTS Assay for Activators of Cytochrome P450 3A4 (AID 885); further: nearly all actives have a fitted effect of over 65% in size
In short: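 Quantitative HTS format: compounds preincubated with 20nM human CYP3A4 and Luciferin-PPXE substrate at KM, reaction started by NADPH regeneration, stopped after 60 min, luciferase luminescence read 20 min later.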

Measured: Potency

C=CCSC[C@@H]1Nc2cc(Cl)c(S(N)(=O)=O)cc2S(=O)(=O)N1
inactive: [1]

CC(=O)O[C@]1(C(C)=O)CC[C@@H]2[C@@H]3C=C(C)C4=CC(=O)CC[C@@]4(C)[C@H]3CC[C@]21C
not listed: [1] | 7G8 | ICS | PC26 | [4] | [5] | [6]
inactive: all other assays above

CO[C@H]1[C@@H](OC(N)=O)[C@H](O)[C@@H](Oc2ccc3c(O)c(NC(=O)c4ccc(O)c(CC=C(C)C)c4)c(=O)oc3c2C)OC1(C)C
not listed: [1] | [2] | CP266 | CP297 | W2 | [4] | [5] | [6]
inactive: all other assays above

CC(C)(C)NC[C@H](O)COc1cccc2c1CCC(=O)N2
not listed: [1] | [2] | [3] | CP335 | [4] | [5] | [6]
inactive: all other assays above

CCOC(=O)[C@H](CCc1ccccc1)N[C@@H](C)C(=O)N1[C@H](C(=O)O)C[C@H]2CCC[C@@H]21
not listed: [1] | [2] | CP297 | [5] | [6]
inactive: all other assays above

C=CCN1C(=CCO)[C@H]2C[C@H]3[C@@H]1CC[C@@]31c3ccccc3N3C=C4[C@@H]5N(/C=C/2[C@H]31)c1ccccc1[C@]51CC[C@H]2[C@H]1C[C@@H]4/C(=C/CO)N2CC=C
not listed: [1] | [2] | CP335 | [4] | [5] | [6]
inactive: all other assays above

C[C@@]12CC[C@H]3[C@@H](CCC4=CC(=O)CC[C@]43C)[C@H]1CC[C@H]2C(=O)CO
active: ICS 3.55 µM
not listed: [1] | [2] | P94_40 | [4] | [5] | [6]
inactive: all other assays above

COc1cc2nc(N3CCN(C(=O)[C@@H]4CCCO4)CC3)nc(N)c2cc1OC
not listed: [1] | [2] | [3] | CP266 | W2 | [4] | [5] | [6]
inactive: all other assays above

NC(=O)N[C@H]1NC(=O)NC1=O
not listed: [1] | [2] | [3] | GB4 | [4] | [5] | [6]
inactive: all other assays above

NS(=O)(=O)c1cc2c(cc1Cl)N[C@@H](CC1CCCC1)NS2(=O)=O
not listed: [2] | [4] | [5] | [6]
inactive: all other assays above

C#C[C@@]1(O)CC[C@@H]2[C@@H]3CCC4=C(CCC(=O)C4)[C@H]3CC[C@]21C
active: [4] 0.0631 µM | [3] 3.89 µM

COc1cc(N)c(Cl)cc1C(=O)N[C@H]1CCN(CCCOc2ccc(F)cc2)C[C@H]1OC
inactive: [1] | [4] | CP215 | CP266 | CP297 | CP315
active: 7G8 5.01 µM | CP260 3.16 µM | P94_40 3.16 µM | W2 5.1 µM

C=CCOc1ccccc1OC[C@H](O)CNC(C)C
inactive: [1] | 7G8 | CP260 | CP269 | CP335 | ICS | PC26
active: CP237 3.16 µM | W2 1.14 µM

COC(=O)C1=C(C)NC(C)=C(C(=O)OC(C)C)[C@H]1c1cccc2nonc12
active: 7G8 3.16 µM | ICS 3.55 µM
inactive: CP266

CC(=O)OCC(=O)[C@@]1(O)CC[C@@H]2[C@H]3CCC4=CC(=O)C=C[C@]4(C)[C@]3(F)[C@@H](O)C[C@@]21C
not listed: [1] | [2] | [3] | P94_40 | [4] | [5] | [6]
inactive: all other assays above

CC[N+](CC)(CC)CC[C@](O)(c1ccccc1)C1CCCCC1
active: [5] 0.02 µM
not listed: [1] | [2] | CP260 | W2 | ICS | PC26 | [4] | [6]
inactive: all other assays above

Nc1ccccc1S(N)(=O)=O
inactive: [1]

O=C1O[C@H](CN2CCOCC2)CN1/N=C\c1ccc([N+](=O)[O-])o1
active: 7G8 3.55 µM
inactive: CP215 | CP266 | CP269 | CP297 | CP315 | CP335 | GB4 | PC26

O=C(Nc1ccccc1)OC[C@H](CN1CCCCC1)OC(=O)Nc1ccccc1
active: [5] 0.398 µM
not listed: [1] | [2] | CP237 | W2 | 7G8 | [4] | [6]
inactive: all other assays above

O=C(/C=C\c1ccc(O)c(O)c1)O[C@@H]1C[C@](O)(C(=O)O)C[C@@H](O)[C@@H]1O
inactive: [1]

Cc1c(C)c2c(c(C)c1O)CC[C@@](C)(C(=O)O)O2
inactive: [6]

CS(=O)(=O)c1ccc([C@H](O)[C@H](CO)NC(=O)C(Cl)Cl)cc1
inactive: 7G8 | CP260 | CP266 | PC26

CC(=O)[C@@]1(O)CC[C@H]2[C@H]3C[C@@H](C)C4=CC(=O)C=C[C@]4(C)[C@@]3(F)[C@@H](O)C[C@]21C
inactive: [6] | [3] | CP215 | CP237 | CP260 | CP269 | CP297 | CP315 | CP335 | GB4 | P94_40

CN1C(=O)C[C@H](c2ccccc2)C1=O
not listed: [1] | [2] | CP237 | [4] | [5] | [6]
inactive: all other assays above

CC1(C)O[C@@H]2C[C@H]3[C@H]4C[C@H](F)C5=CC(=O)CC[C@]5(C)[C@@H]4[C@H](O)C[C@]3(C)[C@]2(C(=O)CO)O1
not listed: [1] | [2] | CP215 | 7G8 | [4] | [5] | [6]
inactive: all other assays above

CC(=O)N[C@H](CS)C(=O)O
inactive: [1] | [2] | [5] | [4]

O=C(NC[C@@H](O)CO)c1c(I)c(C(=O)NC[C@@H](O)CO)c(I)c(N(CCO)C(=O)CO)c1I
not listed: [1] | [2] | CP266 | P94_40 | [4] | [5] | [6]
inactive: all other assays above

CCC[C@H]1C[C@H](C(=O)N[C@H]([C@@H]2O[C@H](SC)[C@@H](O)[C@H](O)[C@@H]2O)[C@H](C)O)N(C)C1
inactive: [1]

C#C[C@]1(O)CC[C@@H]2[C@H]3CCc4cc(OC)ccc4[C@@H]3CC[C@@]21C
inactive: [6]

C[C@@]12CC[C@@H]3c4ccc(O)cc4CC[C@H]3[C@H]1C[C@@H](O)[C@H]2O
inactive: [1]

CC(=O)[C@@H]1CC[C@@H]2[C@@H]3C[C@H](C)C4=CC(=O)CC[C@@]4(C)[C@H]3[C@H](O)C[C@]21C
active: [1] 0.398 µM
not listed: [2] | CP297 | P94_40 | W2 | 7G8 | ICS | [4] | [5]
inactive: all other assays above

Cc1noc(C)c1-c1nc(Nc2ccncc2)c2ccccc2n1
active: [2] 0.316 µM
inactive: [6]

NC(=O)N/N=C\c1ccc([N+](=O)[O-])o1
inactive: [6]

COc1ccc2c3c([nH]c2c1)[C@@H]1C[C@@H]2[C@@H](C[C@H](O)[C@H](OC)[C@H]2C(=O)O)CN1CC3
inactive: [1]

C[C@H](Oc1ccccc1)C(=O)N[C@@H]1C(=O)N2[C@@H]1SC(C)(C)[C@@H]2C(=O)O
not listed: [1] | [2] | [3] | CP335 | [4] | [5] | [6]
inactive: all other assays above

CC(=O)N(C[C@@H](C)C(=O)O)c1c(I)cc(I)c(N)c1I
inactive: [1] | [3] | 7G8 | CP237 | CP260 | CP335 | ICS | P94_40
